Experimental data reported in PubChem BioAssay (Tox21).
Inconclusive results are not listed. Entries that show only a call come without a potency. Calls of active or inactive are those of the source. Calls come from the whole dose curve; as a rule, active = well fitted cell-killing curve with a large enough effect in the repeat runs; inconclusive = weak or mixed curves, or effect the other way; inactive = flat fitted curve, though single readings scatter.

Test: qHTS assay to identify small molecule antagonists of the constitutive androstane receptor (CAR) signaling pathway - cell viability counter screen (AID 1224837); note: nearly all actives have a fitted effect of over 45% in size
Conditions: HepG2-CYP2B6-hCAR viability, CellTiter-Fluor, 23 h, co-treated with 50 nM CITCO; series mostly up to 92.4 µM
Text: National Center for Advancing Translational Sciences [NCATS]
NIH Chemical Genomics Center [NCGC]
U.S. Environmental Protection Agency [EPA]
National Institutes of Environmental Health Sciences [NIEHS]
National Toxicology Program [NTP]
U.S. Food and Drug Administration [FDA]
The constitutive androstane receptor (CAR) is a nuclear receptor which regulates multiple drug metabolizing enzymes (DMEs) and transporters. Activating CAR will generally increase the transcription and subsequent translation of CYP2B6 and CYP3A4. These two DMEs represent about 50% of the drug metabolizing potential in the body. When CAR is deactivated, the metabolizing potential in the body will decrease, subsequently increasing the toxicity in the body or lowering the therapeutic potential of a pro-drug. Recently, there have also been studies performed indicating CARs role in energy metabolism and cancer therapy. Therefore, inhibiting CARs activity could have a potential effect on diabetes and cancer. Identifying environmental toxins and compounds which modulate CAR, through the use of the Tox21 10K compound collection, will be an important step in determining the toxicity and potential therapeutic effects these factors will have on the human body. To differentiate true CAR antagonists from cytotoxic substances, the assay is multiplexed with a cell viability assay.
Tox21 Assay Protocol Summary:
A double-stable (hCAR and CYP2B6-2.2kb) transfected cell line, derived from human hepatoma (HepG2) cells, was utilized for the duration of the quantitative high-throughput screens. The HepG2-CYP2B6-hCAR cells were dispensed at 2500 cells/4 uL/well in 1536-well white solid bottom plates using a Multidrop Combi. After the assay plates were incubated at 37 C/5% CO2 for 4 hrs, 23 nL of compounds at 15 concentrations (from 5-48 columns) or positive control (from 1 to 4 columns) were transferred to the assay plates using a Pintool station. One uL of CITCO (final concentration = 50 nM) was added, using a Flying Reagent Dispenser, inside each well. After a 23 hr incubation period at 37 C/5% CO2, 1 uL of CellTiter-Fluor reagent was added into each well of the assay plates using a Flying Reagent Dispenser. The fluorescence intensity in the plates was then measured using a ViewLux plate reader.

| Structure (SMILES) | Potency |
| --- | --- |
| [N-]=[N+]=CC(=O)OC[C@H](N)C(=O)O | inactive |
| O=C(O)C(Br)Br | inactive |
| CNC(=O)O/N=C(\SC)C(=O)N(C)C | inactive |
| C/C=C/c1ccc2c(c1)OCO2 | inactive |
| Cc1ccccc1N | inactive |
| C=C(C)C(=O)OCC(CC)CCCC (stereo not given) | inactive |
| OC[C@@H](O)[C@H]1O[C@@H]2O[C@H](C(Cl)(Cl)Cl)O[C@@H]2[C@H]1O | inactive |
| Cc1ccc(N=C=O)cc1N=C=O | inactive |
| Nc1nc(N)nc(NC2CC2)n1 | inactive |
| CNc1cnn(-c2cccc(C(F)(F)F)c2)c(=O)c1Cl | inactive |
| CCSC(=O)N1CCCCCC1 | inactive |
| CC(=O)/C=C/c1ccccc1 | inactive |
| CC[N+](=O)[O-] | inactive |
| COc1cc(-c2ccc(N)c(OC)c2)ccc1N | inactive |
| C=CC(=O)OCCCCCC(C)C | inactive |
| NNc1ccccc1 | inactive |
| OCCCCO | inactive |
| O=[N+]([O-])c1ccc(Cl)cc1 | inactive |
| CN1C(=O)CCS(=O)(=O)C1c1ccc(Cl)cc1 (stereo not given) | inactive |
| CCCCC(CC)C(=O)Cl (stereo not given) | inactive |

| Structure (SMILES) | Potency |
| --- | --- |
| C=CC(=O)OCC(CC)CCCC (stereo not given) | inactive |
| OCc1ccco1 | inactive |
| O=S(=O)(O)OOS(=O)(=O)O | inactive |
| CNC(=O)O/N=C/C(C)(C)S(C)(=O)=O | inactive |
| CCOP(=S)(OCC)Oc1cc(C)nc(C(C)C)n1 | inactive |
| C[C@]12CC[C@H](O)CC1=CC[C@@H]1[C@@H]2CC[C@]2(C)C(=O)CC[C@@H]12 | inactive |
| O=C/C=C/c1ccccc1 | inactive |
| COC(=O)Nc1cccc(OC(=O)Nc2cccc(C)c2)c1 | inactive |
| O=P1(NCCCl)OCCCN1CCCl (stereo not given) | inactive |
| COP(=S)(OC)SCN1C(=O)c2ccccc2C1=O | inactive |
| Nc1cc(Cl)cc(Cl)c1 | inactive |
| CCOP(=S)(OCC)Oc1ccc([N+](=O)[O-])cc1 | inactive |
| CCCCCCCCCCCCCCCCCC(=O)O | inactive |
| O=C(O)COc1ccccc1 | inactive |
| CC(C)(C)C(=O)CCl | inactive |
| ClCCOCCCl | inactive |
| COS(=O)(=O)OC | inactive |
| CN(C)C(=O)Cl | inactive |
| ClC(Cl)c1ccccc1 | inactive |
| CN(C)C(=O)C(c1ccccc1)c1ccccc1 | inactive |
